Tests used:
Test in all cases: PBM binding z-score (relative to random genomic background probes); higher = stronger binding; sequences stand for … in GC…GCGATTGACAGCGTAGAATGAAGG
[1] = tested on: FXR:RXRa (NR concentration 270 nM, RXRa partner concentration 90 nM)
Summary of the method: (§1)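 The probes on custom Agilent 4×180K protein-binding microarrays were double-stranded, with 34-nt variable regions bearing direct-repeat seeds, single-nucleotide variants, half-site ablations and random human genomic background sequences. Incubation lasted 1 h with ligand-free nuclear receptor dimers in PBS pH 7.4, 2% milk, 0.02% Triton X-100, 1 mM DTT, 0.2 mg/mL BSA and 0.4 mg/ml salmon testes DNA. Antibodies against each partner (one per run) detected bound dimers, and fluorescence scans were regression-normalized. Binding z-scores take the random background probes as reference.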

[2] = tested on: LXRa:RXRa (NR concentration 270 nM, RXRa partner concentration 90 nM)
Summary of the method: as §1

[3] = tested on: LXRa homodimer (NR concentration 270 nM)
Summary of the method: as §1

[4] = tested on: LXRb:RXRa (NR concentration 270 nM, RXRa partner concentration 90 nM)
Summary of the method: as §1

[5] = tested on: LXRb homodimer (NR concentration 270 nM)
Summary of the method: as §1

[6] = tested on: PPARa:RXRa (NR concentration 270 nM, RXRa partner concentration 90 nM)
Summary of the method: as §1

[7] = tested on: PPARg:RXRa (NR concentration 180 nM, RXRa partner concentration 90 nM)
Summary of the method: as §1

[8] = tested on: PPARg:RXRa 270nM:90nM, anti-RXR (NR concentration 270 nM, RXRa partner concentration 90 nM)
Summary of the method: as §1

[9] = tested on: PPARg:RXRa 30nM:10nM, anti-RXR (NR concentration 30 nM, RXRa partner concentration 10 nM)
Summary of the method: as §1

[10] = tested on: PPARg:RXRa 90nM:30nM, anti-RXR (NR concentration 90 nM, RXRa partner concentration 30 nM)
Summary of the method: as §1

Sequence | PBM binding z-score [1] | PBM binding z-score [2] | PBM binding z-score [3] | PBM binding z-score [4] | PBM binding z-score [5] | PBM binding z-score [6] | PBM binding z-score [7] | PBM binding z-score [8] | PBM binding z-score [9] | PBM binding z-score [10]
ATCGAAAGGTCGACGAGGTGTGTATACACCGTTT | 3.98 | 3.28 | 0.0715 | 2.62 | 0.354 | 4.22 | 2.22 | 3.12 | 1.02 | 2.17
CGACCGAGGGCATGAGTTGATAGCAAATGCCGAT | 0.304 | 0.28 | -0.485 | 0.286 | -0.854 | 0.989 | 0.738 | -0.153 | -0.657 | -0.438
TCTATTAGTTGAAGGGCCACCGACGAGTCCGTTT | 0.67 | 0.709 | 0.433 | 0.782 | 0.195 | 0.892 | 0.0935 | 2.33 | 3.78 | 3.03
TCTAGCAGGCCAGAGGTTCACTCAAGAGGTACGG | -0.592 | -0.361 | -0.519 | -0.224 | -1.44 | 0.888 | 1.43 | 2.96 | 2.15 | 2.98
CAAACTAGGTCAAGAGGTAAAAGTCCGCTTCCCG | 4.11 | 3.15 | 0.451 | 2.2 | 0.356 | 5.2 | 8.8 | 7.58 | 5.87 | 7.82
ATCCCAAGGTGATCGTGAGGTCGTTGATACTAAC | 1.33 | 1.13 | 0.822 | 1.02 | -0.338 | 1.16 | 0.11 | 0.0594 | -0.299 | -0.346
TCTGCTAGGTCAACGATGGGCAGCTAATCTGCTA | 3.19 | 2.29 | -0.252 | 1.2 | -0.397 | 2.94 | 2.47 | 3.01 | 1.85 | 2.49
ATCGAAAGGTCGAGGGTGAGTATACCCACCCGAA | 4.29 | 3.45 | 0.143 | 2.57 | 0.248 | 4.67 | 3.72 | 4.25 | 1.3 | 3.04
AAAATGAGGTTACCAAAGATCAGGGAAACGCTTG | 2.21 | 6.37 | -0.0548 | 3.4 | -0.136 | 3.71 | 3.49 | 3.24 | 1.2 | 2.53
CCTAATGGGCCACGAAAGGTCATTGATTCAGTGA | 3.91 | 5.44 | 4.82 | 4.5 | 0.556 | 4.42 | 3.05 | 4.1 | 1.8 | 3.4
ACAGACATGTGAGTGAAGGTAACTCAGCTGGACG | -0.28 | -0.449 | -0.659 | -0.669 | -0.436 | -0.3 | 0.817 | -0.286 | -0.111 | 0.163
ATCGAAAGGTCGTGAGGGGAGTATACAGAAAGGC | 5.36 | 4.07 | 0.475 | 3.55 | 1.22 | 5.08 | 3.7 | 4.21 | 1.39 | 3.1
TCGCGGAGGACACGAAAGGTCAGAGCTCGACATC | 2.61 | 3.72 | 2.77 | 3.12 | -0.812 | 3.59 | 1.18 | 2.51 | 0.965 | 1.95
ACTATTAATTGAGACGAGGGCAACCGATAGGTTG | 0.638 | 0.579 | 0.685 | 0.313 | 0.479 | 0.542 | 0.7 | 0.479 | 0.271 | 0.408
ATATGTAGGTTATCGGGTCACTCAGTTTGCGCAT | 2.62 | 2.95 | 1.49 | 2.89 | 1.3 | 5.02 | 7.63 | 6 | 3.64 | 5.8
CCTGGTTGGTCAAGGTCACACACGCTATAGGTAC | 4.28 | 4.07 | 2.43 | 3.92 | 1.12 | 4.3 | 2.92 | 3.15 | 1.15 | 2.22
CCAGACACGTGAAAGGTAACTCAGTCTGGTACGC | -0.513 | -0.178 | -0.428 | 0.0481 | -0.283 | 0.287 | 0.636 | 0.0199 | -0.466 | -0.253
ACTTACGGGTCCACGAGGTTATAGCACGCGTATA | 0.87 | 0.822 | 0.478 | 1.39 | 0.189 | 1.6 | 1.01 | 0.696 | 0.165 | 0.469
TGAATGAGGTTATAAGATCAGGGACCGTTGCAAA | 1.45 | 1.26 | 0.0374 | 1.01 | -0.286 | 2.6 | 1.45 | 2.32 | 0.865 | 1.63
CGAACTAGGTCAAGAACAGTGAATCTCCGCACGC | 2.92 | 1.9 | 0.155 | 1.35 | 0.0467 | 4.39 | 6.53 | 6.17 | 2.93 | 5.49
ATCGAAAGGTCGAGCTGAGTATAGAGAAAGGGAA | 4.53 | 3.69 | -0.419 | 2.54 | 0.538 | 4.36 | 2.96 | 3.02 | 1.22 | 1.96
CTAACTAGGTCAAGGACAGTGAATCTCCGCACGC | 3.07 | 2.43 | 0.51 | 1.58 | 0.129 | 4.99 | 8.18 | 6.92 | 4.93 | 6.92
GAGACTGGGGCAAAGCAGGTTACCATAAGGTTGG | 0.509 | 0.532 | -0.00898 | 0.677 | -0.382 | 2.04 | 2.19 | 1.98 | 0.147 | 1.35
GCTTGTAGATCAAAGTTAAGAAAGACTAAGCTAA | -0.479 | -0.533 | -0.585 | -0.487 | -0.917 | 1.18 | 2.55 | 4.31 | 2.13 | 4.45

Sequence | PBM binding z-score [1] | PBM binding z-score [2] | PBM binding z-score [3] | PBM binding z-score [4] | PBM binding z-score [5] | PBM binding z-score [6] | PBM binding z-score [7] | PBM binding z-score [8] | PBM binding z-score [9] | PBM binding z-score [10]
TCTTGTAGATCAAATGTTAAGAAAGCCGAAGCCT | 0.704 | 0.517 | -0.184 | 0.216 | 0.123 | 1.15 | 1.12 | 3.42 | 3.84 | 3.61
GCTTACGGGTAAAAGGTTATAGCATGAATAGAAT | 1.77 | 2.73 | 0.384 | 2.57 | 0.0166 | 4.81 | 7.24 | 7.67 | 6.08 | 8.3
AGAATGAGGTTATCAAGATCAGGGAATTGCGGTC | 1.64 | 1.37 | 0.0557 | 1.14 | -0.163 | 2.8 | 1.6 | 2.08 | 0.462 | 1.29
TTACCAAGGTGAAGGTCGTTGAGCCCTCTGTAGA | 1.3 | 1.24 | -0.339 | 0.883 | -1.13 | 2.65 | 2.83 | 4.43 | 2.31 | 3.92
GCGGCTGGGGCATCAGCAGGTTACCATAACTTAA | -0.5 | -0.215 | -0.622 | 0.239 | -0.602 | 0.602 | -0.0151 | -0.415 | -0.593 | -0.53
CAAACTAGGTCACCGGAAGGTCAAATTCCGCATG | 6.25 | 6.28 | 5.9 | 5.82 | 1.95 | 6.06 | 9.94 | 8.01 | 6.22 | 7.81
TAGCCTAGGTCAGATCGGGCCAGGATACGCTATA | 1.61 | 1.02 | -0.706 | 0.308 | -0.62 | 1.68 | 0.718 | 0.623 | -0.241 | -0.042
AGAACGAGGGCACGCTAAGTTGATAGCAGAGTAG | 0.75 | 0.717 | -0.396 | 0.353 | -0.515 | 2.07 | 2.2 | 1.87 | 0.473 | 1.22
TCTTGTAGATCAAAGGTTAAGAAGGCCGAAGCCT | 1.58 | 2.1 | -0.0136 | 1.83 | -0.281 | 4.6 | 8.22 | 8.32 | 9.13 | 9.04
CCTAGTTTGTCAAGGTCACACACGCTATAGGTAC | 4.49 | 4.38 | 3.27 | 3.87 | 1.42 | 4.14 | 2.44 | 2.78 | 0.971 | 1.93
ATATGTAGGTTAGCTGTGGTCATTCAGACTAGGC | 0.89 | 1.93 | 0.212 | 0.643 | 0.0822 | 2.29 | 3.3 | 2.79 | 0.838 | 1.89
CAAACTAGGTCAAGAGGTCAATGTCCGCTTCCCG | 6.4 | 6.19 | 5.74 | 4.72 | 1.58 | 6.11 | 9.5 | 7.94 | 6.68 | 8
TAATATAGGTAAAAGGTGAAAGTCGGTGTGGTAA | 1.84 | 2.01 | 0.364 | 2.04 | 0.134 | 6.16 | 10.5 | 9.06 | 9.53 | 10.1
GCATATAAGTAATACAAGGTGAAAGTCCGATTGT | 0.578 | 0.301 | 0.499 | 0.331 | -0.122 | 0.85 | 0.911 | 0.715 | 0.283 | 0.301
TCGAGTAGGTTAGGGGCATTCAGAATGGCGTCGA | 0.42 | 0.257 | -0.31 | 0.672 | -0.239 | 1.39 | 0.676 | 1.98 | 1.13 | 1.76
CCTTACGGCTCACGAGGTTATAGCACGACGAGCG | 0.307 | 0.723 | 0.155 | 0.376 | -0.33 | 0.625 | 0.887 | 0.128 | -0.0191 | 0.0892
CTACCAAGGTGAACAAGGTCCTTGATTACTATTC | 0.682 | 0.376 | -0.214 | 0.744 | -0.587 | 1.57 | 0.578 | 0.855 | -0.122 | 0.296
CTCGAAAGGTCGTGCTCAGGTGACTATACCAAAC | 5.25 | 3.88 | 0.561 | 3.69 | 0.323 | 4.97 | 2.84 | 3.95 | 1.46 | 2.76
TCTCGGAGGACACGAAAGGTCAGAGCGCGACATC | 3.05 | 4.07 | 2.95 | 3.16 | -0.239 | 3.64 | 1.36 | 2.96 | 2.26 | 2.66
CGTCCAAGGTCAGCAAGTCAGTGAAAGCGACGTG | 4.99 | 3.1 | -0.297 | 2.02 | -0.381 | 4.25 | 2.21 | 3.14 | 0.523 | 1.9
CGTCCAAGGTGAGAGAGGTCAGTGAATGCCGAGT | 2.18 | 2.18 | 0.878 | 2.05 | -0.732 | 3.11 | 1 | 1.7 | 0.115 | 1.07
GCGACTGGGGCAGCAGCAGGTTACCATAACTTAA | -0.536 | -0.657 | -0.621 | -0.287 | -1.12 | 0.405 | 0.4 | -0.0757 | -0.451 | -0.719
ATACGTAGGTTAGCTGGGGTCATTCAGACTAGGC | 5.03 | 5.91 | 2.24 | 4.72 | 0.757 | 4.24 | 1.72 | 2.91 | 0.452 | 1.55
CGTCCAAGATCATAGGAGGTCAGTGAAGACAGAT | 1.56 | 2.77 | 1.2 | 2.26 | 0.134 | 2.69 | 0.898 | 0.559 | 0.251 | 0.198
